Values joined by “and” are separate entries in the source; they are usually repeats but may differ in a detail not shown here. Equal entries are not always repeated. Screen size: about 5,500 compounds; about 2,000 (36%) were called active. Not shown: some 18% with an inconclusive outcome. Cut-off read from the data, not from the text of the source: active = normalized growth mostly below about 0.91 (no sharp cut-off); inconclusive = no clear call, values can overlap the other calls; inactive = mostly above about 0.92. The list shows a part of the results.
Test: chemical genetic growth profiling, strain panel (AID 1159580);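 note: tested at 20 µM; growth read once vehicle control cultures reached saturation at 30 °C; 1 = growth at the plate median or of vehicle wells; lower values mean less growth of the strain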
Settings: S. cerevisiae deletion strains, growth OD

Measured: normalized growth

CC(CCc1ccccc1)NC(C)C(O)c1ccc(O)cc1 (stereo not given)
inactive: locus YAL021C, strain ccr4, active compounds read low 0.992 | locus YAL026C, strain drs2, active compounds read low 0.995 | locus YAL030W, strain snc1, active compounds read low 0.999 | locus YAL040C, strain CLN3, active compounds read low 1.01 | locus YBL061C, strain skt5, active compounds read low 0.997 | locus YBR009C, strain hhf1, active compounds read low 1 | locus YBR021W, strain FUR4, active compounds read low 0.997 | locus YBR023C, strain chs3, active compounds read low 1.01 | locus YBR171W, strain sec66, active compounds read low 1.01 | locus YBR229C, strain ROT2, active compounds read low 0.955 | locus YBR231C, strain swc5, active compounds read low 1 | locus YBR279W, strain paf1, active compounds read low 0.995 | locus YCL011C, strain gbp2, active compounds read low 1.01 | locus YCL016C, strain dcc1, active compounds read low 1.01 | locus YCL029C, strain bik1, active compounds read low 0.981 | locus YCL061C, strain MRC1 (second series), active compounds read low 1 | locus YCL061C, strain MRC1, active compounds read low 0.998 | locus YCL069W, strain vba3, active compounds read low 0.998 | locus YCR088W, strain abp1, active compounds read low 1.01 | locus YDL005C, strain med2, active compounds read low 0.999 | locus YDL035C, strain GPR1, active compounds read low 0.977 | locus YDL040C, strain nat1, active compounds read low 1 | locus YDL074C, strain BRE1, active compounds read low 0.953 | locus YDL101C, strain DUN1, active compounds read low 0.978 | locus YDL134C, strain PPH21, active compounds read low 1 | locus YDL185W, strain tfp1, active compounds read low 0.984 | locus YDL192W, strain arf1, active compounds read low 0.992 | locus YDR001C, strain nth1, active compounds read low 0.999 | locus YDR069C, strain doa4, active compounds read low 0.977 | locus YDR101C, strain arx1, active compounds read low 0.998 | locus YDR137W, strain rgp1, active compounds read low 0.989 | locus YDR150W, strain NUM1, active compounds read low 0.984 | locus YDR159W, strain sac3, active compounds read low 0.99 | locus YDR162C, strain NBP2, active compounds read low 0.991 | locus YDR195W, strain ref2 1 | locus YDR297W, strain sur2, active compounds read low 0.993 | locus YDR318W, strain mcm21, active compounds read low 1 | locus YDR334W, strain swr1, active compounds read low 1.01 | locus YDR335W, strain msn5, active compounds read low 0.995 | locus YDR363W, strain ESC2, active compounds read low 0.998 | locus YDR388W, active compounds read low 0.993 | locus YDR392W, strain spt3, active compounds read low 0.963 | locus YDR502C, strain sam2, active compounds read low 1 | locus YEL003W, strain gim4, active compounds read low 0.979 | locus YEL037C, strain rad23, active compounds read low 1 | locus YEL061C, strain CIN8 (second series), active compounds read low 1 | locus YEL061C, strain CIN8, active compounds read low 0.987 | locus YER002W, strain NOP16, active compounds read low 1 | locus YER015W, strain faa2, active compounds read low 0.998 | locus YER016W, strain bim1, active compounds read low 0.999 | locus YER110C, active compounds read low 0.962 | locus YER111C, strain swi4, active compounds read low 0.999 | locus YER155C, strain BEM2 (second series), active compounds read low 1 | locus YER155C, strain BEM2, active compounds read low 0.993 | locus YER167W, strain BCK2, active compounds read low 0.99 | locus YFR010W, strain ubp6, active compounds read low 1 | locus YGL078C, strain dbp3, active compounds read low 0.993 | locus YGL086W, strain mad1, active compounds read low 0.975 | locus YGL167C, strain pmr1, active compounds read low 1 | locus YGL173C, strain kem1, active compounds read low 1.01 | locus YGL227W, strain vid30, active compounds read low 1 | locus YGL240W, strain doc1, active compounds read low 0.993 | locus YGL248W, strain PDE1, active compounds read low 0.97 | locus YGL253W, strain hxk2, active compounds read low 0.997 | locus YGR078C, strain PAC10, active compounds read low 0.981 | locus YGR135W, strain pre9, active compounds read low 0.989 | locus YGR229C, strain SMI1, active compounds read low 0.989 | locus YGR252W, strain gcn5, active compounds read low 0.974 | locus YHR013C, strain ard1, active compounds read low 0.991 | locus YHR027C, strain rpn1, active compounds read low 1.02 | locus YHR030C, strain SLT2, active compounds read low 0.995 and 0.972 | locus YHR079C, strain IRE1 (second series), active compounds read low 1 | locus YHR079C, strain IRE1, active compounds read low 0.959 | locus YHR094C, strain hxt1, active compounds read low 1 | locus YHR129C, strain ARP1, active compounds read low 0.987 | locus YHR142W, strain chs7, active compounds read low 1.01 | locus YHR200W, strain rpn10, active compounds read low 0.997 | locus YIL066C, strain RNR3, active compounds read low 0.988 | locus YIL073C, strain SPO22, active compounds read low 0.979 | locus YIL125W, strain kgd1, active compounds read low 0.989 | locus YIR030C, strain dcg1, active compounds read low 0.983 | locus YJL092W, strain hpr5, active compounds read low 1.01 | locus YJL095W, strain BCK1 (second series), active compounds read low 1.02 | locus YJL095W, strain BCK1, active compounds read low 0.981 and 0.985 | locus YJL115W, strain asf1, active compounds read low 1.01 | locus YJL129C, strain trk1, active compounds read low 0.98 | locus YJL134W, strain LCB3, active compounds read low 0.993 | locus YJL154C, strain vps35, active compounds read low 0.996 | locus YJL164C, strain tpk1, active compounds read low 0.992 | locus YJL166W, strain qcr8, active compounds read low 1 | locus YJL168C, strain set2, active compounds read low 0.991 | locus YJL187C, strain SWE1 (second series), active compounds read low 0.982 | locus YJL187C, strain SWE1, active compounds read low 1 | locus YJR043C, strain POL32, active compounds read low 1 | locus YJR066W, strain TOR1, active compounds read low 0.925

From PubChem BioAssay AID1159580 (chemical genetic matrix, 2015)
